From ChEMBL document CHEMBL4513216, “Probing the Open Global Health Chemical Diversity Library for Multistage-Active Starting Points for Next-Generation Antimalarials” (ACS Infect Dis, 2020)
Out of some 69,000 compounds screened, about 8,600 (12%) showed an effect of 50% or more. Many of the other results were omitted from the sample, so strong results are more common in it than they were.

These compounds were tested on Plasmodium berghei (assay: Screen against P. berghei liver stage (PbLuc), transformed with Luciferase, at 10uM). Conditions: tested at 10 uM.
Assay type: functional, HepG2
`CN(Cc1cccc(-n2cccn2)c1)C(=O)c1cccc(N(C)C)c1` showed an INHIBITION of 22.1%. In the case of `Cc1nc[nH]c1CN(C)Cc1cnn(-c2ccc(F)cc2)c1`, the INHIBITION is reported as -5.22%. Compound `Cc1nc2cc(C(=O)N(CCC#N)CC3CCCO3)ccc2[nH]1` (stereo not drawn) has an INHIBITION of -0.371%. `CC(C)n1cnc2c1C(C(=O)NCCC#N)N(Cc1ccccc1)CC2` (stereo not drawn) gave an INHIBITION of 15.1%. `CN1C[C@@H]2CN(C(=O)NCc3ccccc3)CCC[C@]2(C(=O)O)C1` gave an INHIBITION of 5.63%. With `c1ccc(-c2ncc3c(n2)C2(CCN(CC4CC4)C2)COC3)cc1` (stereo not drawn) the INHIBITION was 66.2%. Work on `Cc1cc(CN2CC[C@H]3[C@H]2CCN3S(C)(=O)=O)oc1C` yielded an INHIBITION of 16.1%. Work on `O=C(c1ccncc1)N1CCC2(COc3ncccc3S(=O)(=O)N2)C1` (stereo not drawn) yielded an INHIBITION of 25.1%. Compound `Cc1nn(C)cc1-c1ccnc(N2CCSCC2)n1` has an INHIBITION of 47.2%. Compound `CC(NCc1cnc(N2CCOCC2)s1)c1ccc(Cl)s1` (stereo not drawn) has an INHIBITION of -19.1%. `Cn1cc(CNC2CC3(CCN(CC4CC4)CC3)c3ccccc32)cn1` (stereo not drawn) showed an INHIBITION of -40.4%. `Cc1cnc(C)c(Oc2ccc(CN3CCCC3)cc2Cl)n1` was tested, and the INHIBITION was 89.4%. In the case of `CC(=O)NCC(=O)N1CC[C@H](OCC2CC2)[C@@H]1Cc1cccnc1`, the INHIBITION is reported as 4.92%. Compound `Cc1csc(CNC(=O)NC(C)c2ccc3c(c2)CCC(=O)N3)n1` (stereo not drawn) has an INHIBITION of 9.64%. For `CCC[C@@H]1CN(c2ncnc3sccc23)C[C@H]1NS(C)(=O)=O`, the INHIBITION was 27.2%. Compound `COc1ncc(-c2cc(NC3CCCC3)nc3[nH]ccc23)c(OC)n1` has an INHIBITION of 66.7%. `O=S(=O)(N1CCCC1)N1C[C@@H](c2cccc(F)c2)[C@@H]2NCCCCC[C@H]21` was tested, and the INHIBITION was 43.6%. For `COc1cccc(C(C(=O)O)N2CCSCC2)c1F` (stereo not drawn), the INHIBITION was 17%. In the case of `O=c1[nH]c(NCCO)nc2c1C1(CCCCC1)Cc1ccccc1-2`, the INHIBITION is reported as 66.5%. For `NC(=O)c1cnn2c(C3CCN(CCO)CC3)ccnc12`, the INHIBITION was 14.55%. Compound `Cn1cc(CN2CC[C@H]3OCC[C@@H](C(=O)NC4CCCC4)[C@@H]3C2)cn1` has an INHIBITION of 10%. For `COc1ccc(Cc2cccc(C3CCN(C)CC3)n2)cc1`, the INHIBITION was 43.8%. `O=C(O)c1nnn(-c2ccc(Cl)c(C(F)(F)F)c2)c1-c1ccncc1` gave an INHIBITION of -5.59%. Work on `O=C(CSCC1CC1)N1CCCC2(CCC(=O)N(CC3CC3)C2)C1` (stereo not drawn) yielded an INHIBITION of 32.1%. In the case of `CCN(CC)C(=O)CNC(=O)N1CCC(c2ccc(OC)cc2)C1` (stereo not drawn), the INHIBITION is reported as 21.7%. With `O=S(=O)(c1ccccc1)N1CCN(CCn2ccnc2)CC1` the INHIBITION was -26.6%. `COc1ccc(CN2CCn3cncc3C2)cc1Cn1cncn1` was tested, and the INHIBITION was 16.1%. In the case of `COCCNC(=O)Nc1cc2c(cc1SC)OCCO2`, the INHIBITION is reported as 69.1%. `Cc1cc(C)nc(N2CC=C[C@H]2C(=O)NCc2ccc3c(c2)OCO3)n1` was tested, and the INHIBITION was 25.8%. Work on `CC(C)(C)SCC(=O)NCCc1csc(N2CCCC2)n1` yielded an INHIBITION of 78.2%. `CC(C)n1c(=O)[nH]c2cn(-c3ccc(Br)cc3)c(=O)n21` was tested, and the INHIBITION was -17.3%. With `Cc1nc(CN2CCc3ncnc(-c4ccccc4)c3CC2)cs1` the INHIBITION was 6.6%. Compound `Fc1ccc(Sc2ccccc2CNC2=NCCN2)cc1` has an INHIBITION of 83.3%. Compound `O=C(N1CCCO1)[C@@]12CCO[C@@H]1CCN(Cc1ccc(F)cc1)C2` has an INHIBITION of -47.8%. For `CCC(=O)Nc1ccc2c(c1)CN(C(=O)c1ccco1)CC2`, the INHIBITION was -46.6%. `Cc1nc(N2CCN3CCCCC3C2)nc2cc(S(C)(=O)=O)ccc12` (stereo not drawn) gave an INHIBITION of 20.6%. `O=C(c1cc(Cn2ccc3ccccc32)[nH]n1)N1CCOCC1` showed an INHIBITION of 16.2%. In the case of `Cc1nnc2n1CCN(Cc1csc(-c3ccsc3)n1)C2`, the INHIBITION is reported as 14.4%. `O=C(c1ccco1)N1CCO[C@@H]2CN(CC3CC3)CC[C@@H]2C1` showed an INHIBITION of 85.8%. `O=C(Cc1c[nH]c(=O)[nH]c1=O)N1CCCCC1CCc1cccc(O)c1` (stereo not drawn) gave an INHIBITION of 57.6%. `CSc1nc2ccsc2c(=O)n1CC(=O)N(C)c1ccccc1` was tested, and the INHIBITION was 36.8%. `Cc1cc(=O)[nH]c(-n2nc(-c3ccccc3)cc2N)n1` gave an INHIBITION of 65.2%. `CCCN1CCN(C(=O)c2ccc3ccccc3n2)[C@H]2CS(=O)(=O)C[C@H]21` showed an INHIBITION of -15.1%. `O=C(c1ccncn1)N1C[C@H]2CCC[C@@]2(COCC2CCOCC2)C1` gave an INHIBITION of 64.9%. With `OCCOCc1n[nH]c2c1CN(Cc1ccccn1)C2` the INHIBITION was 35.8%. With `N#CCCCS(=O)(=O)N1CCC(CSc2ccccc2)C1` (stereo not drawn) the INHIBITION was -18.7%. Compound `Cn1cnc2c1C(COCC1CC1)CN(C(=O)Cc1ccsc1)C2` (stereo not drawn) has an INHIBITION of 11.1%. Work on `O=C(C1CCCO1)N1CCC(n2cc(-c3ccc(F)cc3)nn2)CC1` (stereo not drawn) yielded an INHIBITION of -10.9%. Work on `CC(C)CN1CCCC1c1ccc(C(=O)Nc2cccnc2)s1` (stereo not drawn) yielded an INHIBITION of 89.6%. Compound `O=C(Cc1csc(-c2ccco2)n1)N1CCSCC1` has an INHIBITION of -5.25%. Compound `CCSc1cc(C(=O)NCCNC(=O)N(C)C)ccn1` has an INHIBITION of -22.8%. `Cc1nc(C2CCCN2C(=O)Cc2ccc(F)cc2)nc(O)c1C` (stereo not drawn) was tested, and the INHIBITION was -10.5%. `O=C1NCCN1C1CCCN(Cc2nnc(-c3ccc(F)cc3)o2)C1` (stereo not drawn) gave an INHIBITION of 20.1%.
